Laboratory results taken from PubChem BioAssay.
Calls of active or inactive are those of the source. Unless noted, the rule behind the calls is not given here.

Tests used:
[1] = anti-His antibody binders, primary screen, artefact control for SMM control protein annotation, biochemical, small-molecule microarray, 635 nm fluorescence (AID 1128); settings: anti-His Alexa647 antibody binding, higher = more signal;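 note: score merges feature fluorescence with signal-to-noise for each printed compound spot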
[2] = tested on: Human papillomavirus type 1a E7 protein (residues 1-88); experiment: HPV1a E7 small-molecule binders, primary screen, biochemical, small-molecule microarray, residues 1-88, 635 nm (AID 1129); settings: small-molecule microarray binding, fluorescence 635 nm; higher = more signal
[3] = target: Focal adhesion kinase 1 (Homo sapiens) (UniProt Q05397); experiment: small-molecule microarray binders of FAK, primary screen, biochemical, 635/667 nm fluorescence, BSA, DTT (AID 1130); settings: PTK2 binding, 635 nm fluorescence, higher = more signal;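 note: composite of spot emission at 667 nm and signal to noise over triplicate slides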
[4] = tested on: Fibrinogen (Alexa647-labelled); experiment: fibrinogen binders on compound microarrays, profiling panel, artefact control for SMM control-protein annotation, biochemical, small-molecule microarray, 635/667 nm fluorescence (AID 1131); settings: fibrinogen-A647 binding fluorescence, higher = more signal;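 note: z-score merges 667 nm fluorescence with per-spot signal-to-noise over triplicate slides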
[5] = target: Follistatin (Homo sapiens) (UniProt P19883); experiment: follistatin binders on small-molecule microarrays, primary screen, biochemical, small-molecule microarray, 635/667 nm fluorescence (AID 1132); settings: FST binding, 635 nm fluorescence, higher = more signal
[6] = target: Fibroblast growth factor 2 (Homo sapiens) (UniProt P09038); experiment: FGF2 binders on small-molecule microarrays, primary screen, biochemical, small-molecule microarray, 635/667 nm fluorescence (AID 1133); settings: small-molecule microarray binding, FGF2, fluorescence 635/667; higher = more signal
[7] = mitochondrial membrane potential change in A549 cells, profiling panel, cell-based, JC-1 fluorescence, basal, 24 h, 100 nL (AID 1138); settings: higher = more signal;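 note: A549 lung adenocarcinoma cells under basal conditions with no added stimulus; test concentration not given here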
Lefty1 = Lefty1 binders on small-molecule microarrays, primary screen, biochemical, small-molecule microarray, 635/667 nm fluorescence (AID 1139); settings: small-molecule microarray binding, fluorescence 635/667; higher = more signal
[8] = tested on: wheat germ agglutinin (Triticum aestivum), Alexa647-labelled; experiment: wheat germ agglutinin binders on compound microarrays, profiling panel, artefact control for SMM control-protein annotation, biochemical, small-molecule microarray, 635/667 nm fluorescence (AID 1140); settings: WGA-A647 binding, 635 nm fluorescence, higher = more signal;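 note: score merges 667 nm feature emission with signal to noise over triplicate slides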
[9] = target: Luciferin 4-monooxygenase (Photinus pyralis) (UniProt P08659); experiment: firefly luciferase enzyme inhibitors, primary screen, biochemical, luminescence, purified enzyme, 2006 set (AID 1141); settings: SteadyGlo luminescence, 30 min, higher = more signal, called active from +8 up or from −8 down;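 note: cell-free assay with purified firefly luciferase at 100 ng per well in PBS; test concentration not given here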
[10] = tested on: Wnt5a (protein binding on small-molecule microarray); experiment: Wnt5a binders on small-molecule microarray, primary screen, biophysical, 635/667 nm fluorescence (AID 1142); settings: 635 nm fluorescence, higher = more signal;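 note: fluorescence read at 667 nm with signal to noise per printed feature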
[11] = cell viability in Huh7 cells, primary screen, cytotoxicity control for HCV replication inhibitor project, CellTiter-Glo luminescence, basal, 48 h (AID 1143); settings: Huh7 HCV replicon, higher = more signal, called active from +8 up or from −8 down;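 note: Huh7 hepatoma cells carrying a hepatitis C replication reporter with no stimulus; test concentration not given here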
[12] = P. aeruginosa biofilm formation inhibitors, primary screen, PAO1 strain, BacTiter-Glo luminescence, LB-PBS (AID 1144); settings: 12 h, higher = more signal
[13] = CREB reporter modulators without forskolin, primary screen, cell-based, PC12, CRE-LacZ reporter, unstimulated (AID 1145); settings: no forskolin, luminescence, 4.5 h, higher = more signal, called active from +8 up or from −8 down
[14] = CREB reporter modulators under forskolin, primary screen, cell-based, PC12, CRE-LacZ reporter, forskolin-stimulated (AID 1146); settings: luminescence, 4.5 h, higher = more signal, called active from +8 up or from −8 down;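 note: PC12 cells with 6xCRE LacZ reporter stimulated by forskolin 10 µM; beta-galactosidase reporter signal reflecting CREB driven transcription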
[15] = target: Streptavidin (Streptomyces avidinii) (UniProt P22629); experiment: streptavidin binders on small-molecule microarray, primary screen, artefact control for SMM compound annotation, biophysical, 635/667 nm fluorescence (AID 1147); settings: streptavidin binding, higher = more signal;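 note: signal reflects streptavidin binding to arrayed compounds as a control protein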
[16] = small-molecule binders of probe aInhba, primary screen, biochemical, small-molecule microarray, 635/667 nm fluorescence (AID 1148); settings: higher = more signal;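 note: score merges 667nm spot fluorescence with signal-to-noise for antibody binding to printed compounds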
Torsin-1A (Homo sapiens) [17] = target: Torsin-1A (Homo sapiens) (UniProt O14656); experiment: torsin A binders from cell lysate, primary screen, small-molecule microarray, wild-type, 635/667 nm (AID 1149); settings: COS7 hTOR1A-WT lysate, 635 nm fluorescence, higher = more signal
Torsin-1A (Homo sapiens) [18] = target: Torsin-1A (Homo sapiens) (UniProt O14656); experiment: small-molecule binders of mutant TOR1A in lysate, primary screen, cell lysate, small-molecule microarray, COS7 lysate, 635/667 nm fluorescence (AID 1150); settings: COS7 hTOR1A mutant lysate, 635 nm fluorescence, higher = more signal;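 note: score pools 667 nm emission and signal to noise measuring lysate protein binding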
[19] = tested on: Sonic hedgehog protein (Shh); experiment: small-molecule binders of Shh protein, primary screen, biochemical, small-molecule microarray, 635/667 nm fluorescence (AID 1151); settings: small-molecule microarray binding, 635 nm fluorescence; higher = more signal;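 note: Shh protein binding to compounds spotted on small-molecule microarray slides; score combines spot fluorescence intensity with signal-to-noise across triplicate slides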

Chain of Luciferin 4-monooxygenase (Photinus pyralis) (P08659 whole entry, looked up): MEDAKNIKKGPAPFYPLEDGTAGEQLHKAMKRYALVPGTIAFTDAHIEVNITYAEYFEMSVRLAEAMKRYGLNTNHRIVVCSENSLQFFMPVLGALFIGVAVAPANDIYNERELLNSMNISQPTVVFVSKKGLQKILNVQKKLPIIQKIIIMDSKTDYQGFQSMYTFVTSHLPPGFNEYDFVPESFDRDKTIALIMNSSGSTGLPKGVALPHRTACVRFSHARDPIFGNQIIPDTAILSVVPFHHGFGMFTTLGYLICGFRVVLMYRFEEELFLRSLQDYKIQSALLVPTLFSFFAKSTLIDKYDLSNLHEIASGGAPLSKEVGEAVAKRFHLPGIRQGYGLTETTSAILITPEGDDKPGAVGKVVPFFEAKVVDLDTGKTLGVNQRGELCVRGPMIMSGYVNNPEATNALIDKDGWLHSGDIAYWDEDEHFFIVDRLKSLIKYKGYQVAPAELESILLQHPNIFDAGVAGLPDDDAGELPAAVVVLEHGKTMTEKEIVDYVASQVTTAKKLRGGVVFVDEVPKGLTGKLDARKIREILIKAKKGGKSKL
Chain of Streptavidin (Streptomyces avidinii) (P22629 whole entry, looked up): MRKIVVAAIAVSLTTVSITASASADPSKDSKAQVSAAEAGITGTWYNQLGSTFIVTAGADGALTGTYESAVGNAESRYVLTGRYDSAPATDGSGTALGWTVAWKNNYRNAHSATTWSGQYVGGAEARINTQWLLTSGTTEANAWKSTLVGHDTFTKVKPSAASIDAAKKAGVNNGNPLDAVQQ
Chain of Fibroblast growth factor 2 (Homo sapiens) (P09038 whole entry, looked up): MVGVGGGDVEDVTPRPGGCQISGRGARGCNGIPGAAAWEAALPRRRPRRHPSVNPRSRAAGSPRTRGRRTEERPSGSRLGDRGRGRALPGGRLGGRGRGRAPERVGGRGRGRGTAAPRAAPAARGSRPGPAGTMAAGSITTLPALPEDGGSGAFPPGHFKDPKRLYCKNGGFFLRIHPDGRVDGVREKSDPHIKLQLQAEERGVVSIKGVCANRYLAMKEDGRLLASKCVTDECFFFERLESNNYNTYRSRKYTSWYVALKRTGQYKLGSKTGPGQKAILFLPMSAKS
Chain of Torsin-1A (Homo sapiens) (O14656 whole entry, looked up): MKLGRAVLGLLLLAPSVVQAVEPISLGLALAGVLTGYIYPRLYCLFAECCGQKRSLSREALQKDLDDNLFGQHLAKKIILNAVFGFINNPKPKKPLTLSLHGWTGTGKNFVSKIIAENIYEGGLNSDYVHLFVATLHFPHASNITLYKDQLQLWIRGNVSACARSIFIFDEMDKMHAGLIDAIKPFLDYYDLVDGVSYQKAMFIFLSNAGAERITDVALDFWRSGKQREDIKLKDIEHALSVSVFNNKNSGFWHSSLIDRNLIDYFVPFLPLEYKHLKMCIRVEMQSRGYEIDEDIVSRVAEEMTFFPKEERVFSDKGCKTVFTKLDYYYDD
Chain of Focal adhesion kinase 1 (Homo sapiens) (Q05397 whole entry, looked up): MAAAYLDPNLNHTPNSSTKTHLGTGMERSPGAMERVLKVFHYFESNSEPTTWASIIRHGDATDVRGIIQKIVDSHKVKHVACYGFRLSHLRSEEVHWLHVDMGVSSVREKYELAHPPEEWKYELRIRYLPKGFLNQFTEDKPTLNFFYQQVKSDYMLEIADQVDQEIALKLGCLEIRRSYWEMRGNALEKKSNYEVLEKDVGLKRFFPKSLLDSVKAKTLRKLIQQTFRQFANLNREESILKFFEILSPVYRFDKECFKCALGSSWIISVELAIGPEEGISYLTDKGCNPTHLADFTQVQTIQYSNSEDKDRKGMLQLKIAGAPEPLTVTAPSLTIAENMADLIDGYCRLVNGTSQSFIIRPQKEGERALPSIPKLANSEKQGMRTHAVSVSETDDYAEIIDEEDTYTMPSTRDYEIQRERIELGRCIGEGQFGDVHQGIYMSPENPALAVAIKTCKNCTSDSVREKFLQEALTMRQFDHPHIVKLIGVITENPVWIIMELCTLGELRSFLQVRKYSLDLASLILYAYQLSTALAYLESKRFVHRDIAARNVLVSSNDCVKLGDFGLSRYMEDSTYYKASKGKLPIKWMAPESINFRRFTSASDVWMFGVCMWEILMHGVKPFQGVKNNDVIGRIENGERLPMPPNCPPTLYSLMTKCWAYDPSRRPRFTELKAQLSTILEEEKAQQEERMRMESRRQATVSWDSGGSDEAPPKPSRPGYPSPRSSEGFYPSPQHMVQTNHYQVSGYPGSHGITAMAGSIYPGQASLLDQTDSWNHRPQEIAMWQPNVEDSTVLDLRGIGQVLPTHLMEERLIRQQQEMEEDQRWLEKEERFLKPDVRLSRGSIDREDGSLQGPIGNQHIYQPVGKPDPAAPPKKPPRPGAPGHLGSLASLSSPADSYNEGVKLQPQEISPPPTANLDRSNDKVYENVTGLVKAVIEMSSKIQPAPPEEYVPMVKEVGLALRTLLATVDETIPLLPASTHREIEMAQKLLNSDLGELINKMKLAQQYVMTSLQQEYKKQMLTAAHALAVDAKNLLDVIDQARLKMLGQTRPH
Chain of Follistatin (Homo sapiens) (P19883 whole entry, looked up): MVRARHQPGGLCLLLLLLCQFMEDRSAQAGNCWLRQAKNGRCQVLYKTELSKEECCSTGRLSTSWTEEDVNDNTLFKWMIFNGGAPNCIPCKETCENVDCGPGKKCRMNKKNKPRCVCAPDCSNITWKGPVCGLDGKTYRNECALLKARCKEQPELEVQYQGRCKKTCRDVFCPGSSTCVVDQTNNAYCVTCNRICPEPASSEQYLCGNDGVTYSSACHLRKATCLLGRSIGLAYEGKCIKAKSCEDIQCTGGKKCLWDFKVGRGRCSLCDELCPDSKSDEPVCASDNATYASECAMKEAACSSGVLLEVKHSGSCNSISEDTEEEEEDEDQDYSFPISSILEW

Compound | composite z-score [1] | composite z-score [2] | composite z-score [3] | composite z-score [4] | composite z-score [5] | composite z-score [6] | z-score [7] | composite z-score (Lefty1) | composite z-score [8] | z-score [9] | composite z-score [10] | z-score [11] | z-score [12] | z-score [13] | z-score [14] | composite z-score [15] | composite z-score [16] | composite z-score (Torsin-1A (Homo sapiens) [17]) | composite z-score (Torsin-1A (Homo sapiens) [18]) | composite z-score [19]
COCC(=C=CC[C@@H](O)c1cccc(OCCO)c1)C[C@@H](O)COCc1ccccc1 | 0.934 | 1.09 | 0.112 | -0.272 | 0.941 | -0.237 | 0.806 | -0.058 | 1.34 | -2.33 (inactive) | 0.515 | -0.825 (inactive) | 0.125 (inactive) | 5.99 (inactive) | -0.352 (inactive) | 0.709 | 0.825 | 1.58 | 2.28 | 0.436
O=C1C2C=CC(C(O)c3cccc(O)c3)N(Nc3ccccc3F)C2C(=O)N1c1ccccc1 (stereo not given) | 0.933 | 0.137 | 0.158 | 0.327 | 0.434 | -0.214 | -0.846 | 0.474 | 0.248 | 0.883 (inactive) | -0.333 | -6.08 (inactive) | -2.21 (inactive) | -0.471 (inactive) | -0.556 (inactive) | -0.344 | -0.21 | -0.701 | 0.239 | 0.0048
C=CC[C@]1(C(=O)N(C)C)COC(c2ccc(OCCCO)cc2)=N1 | 3.41 | 1.09 | 0.268 | -0.744 | 0.517 | 0.982 | -0.392 | -0.26 | 0.615 | -2.7 (inactive) | 1.07 | -1.88 (inactive) | -1.15 (inactive) | 2.5 (inactive) | -1.45 (inactive) | 2.12 | 0.3 | 0.577 | 1.85 | -0.174
C=CCN1C(=O)[C@]2(O[C@H](CCO)[C@@H]([Si](C)(C)c3ccc(OC)cc3)[C@@H]2C)c2ccccc21 | 0.0171 | 0.745 | -0.0378 | 0.641 | -0.862 | -0.14 | -1.83 | 0.058 | 0.134 | -0.43 (inactive) | -0.381 | -8 (inactive) | -0.566 (inactive) | 19.5 (active) | -3.3 (inactive) | -0.652 | -0.209 | -0.958 | -0.0259 | -1.12
COCCOC(=O)N1C(=O)[C@@]2(c3cc(C#CCCO)ccc31)[C@H](c1ccccc1OCCO)N1[C@H](c3ccccc3)[C@H](c3ccccc3)OC(=O)[C@H]1[C@@H]2C(=O)N1CCc2cc(OC)c(OC)cc2C1 | 1.86 | 1.22 | 0.405 | 0.869 | 1.14 | 1.25 | -0.0868 | 0.786 | 0.546 | -1.26 (inactive) | 0.318 | -1.07 (inactive) | 0.609 (inactive) | 1.72 (inactive) | 0.385 (inactive) | 0.321 | -0.0448 | 1.17 | 1.18 | 1.2
Cc1ccc(S[C@]2(C(=O)NCC(F)(F)F)CC(=O)N(C3CCCCC3)[C@@H]2c2ccc(CO)cc2)cc1 | 1.12 | 0.408 | -0.35 | -0.0988 | -0.16 | -0.257 | 2.02 | -0.583 | 0.235 | -0.0377 (inactive) | 0.0911 | -1.09 (inactive) | 0.12 (inactive) | -0.529 (inactive) | -0.147 (inactive) | -0.777 | -0.176 | 0.118 | 1.06 | -0.121
N#Cc1ccc(C(O)C2C=CC3C(=O)N(c4ccccc4)C(=O)C3N2Nc2ccc([N+](=O)[O-])cc2)cc1 (stereo not given) | 2.33 | 1.25 | 0.895 | 0.991 | 0.499 | -0.207 | -2.34 | -0.44 | 1.4 | 0.279 (inactive) | 0.488 | -0.843 (inactive) | -0.532 (inactive) | -0.0696 (inactive) | -1.24 (inactive) | 1.86 | 0.252 | 0.0605 | 0.212 | -0.51
COC(=O)[C@@]1(Cc2ccccc2)[C@H]2c3cc(C(=O)N4CCCC4)n(Cc4ccc(C(F)(F)F)nc4)c3C[C@H]2CN1C(=O)c1ccccc1 | 0.472 | 1.28 | 1.23 | 1.06 | 0.778 | -0.38 | 1.32 | 0.333 | 1.05 | 2.36 (inactive) | 0.836 | -2.97 (inactive) | 0.519 (inactive) | 0.0075 (inactive) | -0.611 (inactive) | 1.78 | 0.446 | 1.03 | 0.774 | -0.878
C=C(COC)/C(=C/C[C@H](OC(=O)c1ccncc1)c1ccc(OCCO)cc1)c1cc(C(=O)OC)ccc1OC | 1.14 | 1.18 | 0.918 | 0.763 | 1.38 | 0.329 | -0.408 | 1.58 | 0.622 | -0.265 (inactive) | 0.457 | -3.86 (inactive) | -0.999 (inactive) | 5.8 (inactive) | 0.946 (inactive) | 0.616 | -0.0087 | 0.229 | 0.132 | 1.94
COc1ccc(NN2C(C(O)c3ccc(OC)cc3)C=CC3C(=O)N(C4CCCCC4)C(=O)C32)cc1 (stereo not given) | 0.679 | 1.18 | 0.349 | 0.92 | 0.977 | -0.0659 | 0.017 | 0.433 | 0.701 | 1.25 (inactive) | 0.219 | -0.914 (inactive) | -0.257 (inactive) | -0.163 (inactive) | -0.211 (inactive) | 0.964 | -0.0313 | 0.118 | 0.202 | 0.0867
